Data reported in PubChem BioAssay (NCI).
Compounds without any hit were thinned out: in the full panel of roughly 83,000, 20% have a hit.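 A percent growth of 40 corresponds to 60% growth inhibition; 0 means no net growth; -100 means all cells died. Active threshold: below 10.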 Unmarked numbers belong to inactive results. Active and inactive are the calls of the source.

Assays:
Experiment in all cases: NCI-60 one-dose screen, 48 h (100 = growth as untreated, 0 = no growth, -100 = all killed)
HT29 colon = settings: 10 µM unless noted
SNB-75 CNS = settings: 10 µM unless noted
SNB-19 CNS = settings: 10 µM unless noted
U251 CNS = settings: 10 µM unless noted
PC-3 prostate = settings: 10 µM unless noted
SK-MEL-5 melanoma = settings: 10 µM unless noted
UACC-62 melanoma = settings: 10 µM unless noted
LOX IMVI melanoma = settings: 10 µM unless noted
SK-MEL-28 melanoma = settings: 10 µM
SK-MEL-2 melanoma = settings: 10 µM unless noted

Row | Compound | growth (HT29 colon) | growth (SNB-75 CNS) | growth (SNB-19 CNS) | growth (U251 CNS) | growth (PC-3 prostate) | growth (SK-MEL-5 melanoma) | growth (UACC-62 melanoma) | growth (LOX IMVI melanoma) | growth (SK-MEL-28 melanoma) | growth (SK-MEL-2 melanoma)
1 | Cc1ccc(CN2CCC(C(=O)Nc3ccc(-c4cc5ccccc5[nH]4)cc3)CC2)o1 | 57.1% | 100% | 80% | 39.8% | 2.12% (active) | 50.4% | 72.1% | 42.2% | 85.1% | 88.4%
2 | CC/C(=C(\CC)c1ccc(OCC[N+](C)(C)C)cc1)c1ccc(OC)cc1 | 39.5% | 31.2% | 27.1% | 21.6% | 41.6% | 44.1% | 42.2% | 73.2% | 76.7% | 98.8%
3 | COc1ccc(-c2nc(-c3ccccc3)c(-c3ccccc3)[nH]2)cc1OC1CCCCC1 | 99.1% | 78.7% | 85.8% | 90.3% | 64.8% | 93.6% | 76.7% | 83.4% | 96.4% | 95.1%
4 | O=C1/C(=C/c2cccc(O)c2)COc2ccc(O)cc21 | 72.7% | 96.4% | 80% | 29.6% | 72.7% | 86.9% | 82.4% | -57.1% (active) | 102% | 108%
5 | Cc1ccc(S(=O)(=O)c2c(COC(=O)c3cccc(C)c3)c(-c3ccccc3)nn2C)cc1 | -44.5% (active) | 107% | 24.6% | -32.4% (active) | 48.5% | 77.6% | 88.7% | -22.8% (active) | -68.4% (active) | 27.2%
6 | COc1ccc(C2c3ccc4ccccc4c3Oc3ncn(CCCn4ccnc4)c(=N)c32)cc1OC (stereo not drawn) | 20.7% | 84.4% | 79.2% | 61% | 52.6% | 63.7% | 69.1% | 35.9% | 68.2% | 81.4%
7 | COc1ccc(-c2nsc3c2NC(=O)CC3c2cccc(OC)c2)cc1 (stereo not drawn) | 8.58% (active) | -17.5% (active) | 70.3% | 37.8% | 23.8% | 31.6% | 41.5% | 50.3% | 45.3% | 34.1%
8 | COc1cccc2c1C=C1CCCCC3=Cc4c(OC)cccc4OC13O2 | 16.3% | -18.1% (active) | 51.3% | 30.9% | 33.7% | 50.3% | 24.2% | 32.8% | 53.6% | 48.6%
9 | Nc1ccn(C2O[C@H](CO)[C@@H](O)[C@H]2O)c(=O)n1 (stereo partly drawn) | 106% | 76.9% | 101% | 48.9% | 85.6% | 89.9% | 95.9% | 75.5% | 76.4% | 110%
10 | NCCCNc1nc2ccccc2c2c(=O)c3cc(F)ccc3sc12 | -50.9% (active) | 25% | 44.4% | -56.1% (active) | 18.9% | 76.4% | -76.1% (active) | -92.1% (active) | 0.2% (active) | 50.6%
11 | COc1ccc(Cn2cc(Cn3c(=O)c(-c4nc5ccccc5[nH]4)cc4ccccc43)nn2)c(OC)c1OC | 4.85% (active) | -74% (active) | 22.8% | 12.7% | 17% | 5.92% (active) | 23.2% | 18.9% | 50.1% | 28%
12 | C1CCN(c2nc(N3CCCCC3)nc(N3CCOCC3)n2)CC1 | 88.2% | 81% | 96.1% | 101% | 104% | 101% | 93% | 98.7% |  | 
13 | Cc1ccc2c(n1)C(=O)C(Oc1ccc(Br)cc1)=CC2=O | 97.6% | 82.2% | 96.6% | 94.5% | 95% | 93.6% | 95.9% | 84.2% | 116% | 91.7%
14 | COc1ccc(N)c(-c2cc3c(c4c2[nH]c2ccc(OC)cc24)CCCC3)c1 | 76.1% | 70.9% | 88.5% | 74.3% | 52.9% | 94.7% | 69.5% | 83.1% | 97.7% | 95.4%
15 | COc1ccc2sc3c(NCCCN)nc4ccccc4c3c(=O)c2c1 | -47.8% (active) | 48.3% | 69.6% | -58.1% (active) | 48.8% | 84.3% | 61% | -87.2% (active) | 84.8% | 96.2%
16 | COc1ccccc1C1=C(Br)C(=O)c2nc(C)ccc2C1=O | 101% | 94.4% | 101% | 102% | 101% | 100% | 88.9% | 97.1% | 104% | 97.2%
17 | O=C(/C=C/c1ccc(Cl)cc1)c1ccc(Nc2nc(NCCO)nc(N3CCOCC3)n2)cc1 | 42.2% | 64.6% | 91.9% | 46.1% | 77.1% | 79.4% | 69% | 68% | 94.7% | 109%
18 | O=C(N/N=C/c1ccccc1O)C(=O)Nc1ccc(F)cc1 | 40.9% | 85.5% | 53.9% | 33.5% | 54.7% | 55.5% | 35.1% | 27.2% | 59.4% | 71.6%
19 | CCOC(=O)c1cc2c(n1Cc1ccccc1)-c1oncc1CCC2 | 37.7% | 75.6% | 88.1% | 85.8% | 80.6% | 66.6% | 51.8% | 79.4% | 67% | 83.5%
20 | O=C1C(Cl)=C(NCc2ccco2)C(=O)c2ccccc21 | 67.9% | 87.1% | 98.8% | 70.2% | 82.7% | -75.6% (active) | 76% | 16.2% | 106% | 93.4%
21 | Nc1ccc(-c2ccc(-c3ccccc3N)c3[nH]c4ccccc4c23)cc1 | 13.9% | 28.4% | 39% | 35.4% | 24.9% | 6.03% (active) | 25.4% | 27.7% | 51% | 19.5%
22 | COC(=O)C1(C)COP(=O)(Nc2ccc(OC)cc2)OC1 (stereo not drawn) | 101% | 92.1% | 103% | 104% | 99.8% | 105% | 108% | 96.3% | 108% | 96.4%
23 | CC1CCCCN1CCCNC(=O)c1ccc2c(c1)sc1nc(-c3ccc(F)cc3)cn12 (stereo not drawn) | 92.8% | 83.5% | 104% | 99.1% | 83.8% | 99.3% | 100% | 93.1% | 104% | 103%
24 | COc1ccc(-c2nsc3c2NC(=O)CC3c2ccsc2)cc1 (stereo not drawn) | 0.633% (active) | 10.4% | 50% | 20.4% | 24.3% | 22% | 24.9% | 33.4% | 42.7% | 45.5%
25 | Cc1sc2ncn(CC(=O)Nc3ccc(S(N)(=O)=O)cc3)c(=O)c2c1C | 107% | 86.1% | 98.5% | 100% | 101% | 99.3% | 96.5% | 99% | 110% | 106%
26 | COC(=O)C1(C)CCC[C@]2(C)[C@H]3C[C@H]4C(C(C)C)=C[C@]3(CC[C@@H]12)[C@H]1[C@@H]4[C@@H](OCC#CCN2CCOCC2)CC[C@@H]1OCC#CCN1CCOCC1 (stereo partly drawn) | 77.6% | 93.1% | 79% | 70.9% | 53.9% | 80.2% | 61% | 89% | 90.5% | 89.3%
27 | O=C(Cn1cc(COc2ncnc3c2cnn3-c2ccccc2)nn1)Nc1cccc2ccccc12 | 102% | 74.9% | 88.4% | 96.7% | 95.8% | 92.5% | 83.9% | 97.5% | 100% | 113%
